{"source": "PubChem BioAssay (Tox21)", "note": "Activity calls are given as the source filed them. Entries that show only a call come without a potency. Calls follow the shape of the dose curve; as a rule, active = well fitted curve in the direction sought with a large enough effect in the repeat runs; inconclusive = weak or mixed curves; inactive = flat fitted curve, though single readings scatter."}
{"test": "qHTS assay to test for compound auto fluorescence at 460 nm (blue) in HEK293 cells (AID 720678)", "conditions": "blue autofluorescence 405/460 nm; series mostly up to 91.3 µM", "in_short": "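Auto fluorescence in the blue band was quantified as triamterene equivalency. HEK293 cells were seeded at 2,000/well, dosed after a 4-5 hr attachment, and kept overnight at 37C before the 405/460 nm reading.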"}
{"smiles": "Cc1cccc(N(C)C(=S)Oc2ccc3ccccc3c2)c1", "outcome": "inactive"}
{"smiles": "O=C(c1ccccc1)c1ccc(O)cc1O", "outcome": "inactive"}
{"smiles": "OC(CCl)CCl", "outcome": "inactive"}
{"smiles": "CC1=CCC(C(C)(C)O)CC1", "note": "(stereo not given)", "outcome": "inactive"}
{"smiles": "Nc1ccccc1N", "outcome": "inactive"}
{"smiles": "O=C(OCc1ccccc1)c1ccccc1O", "outcome": "inactive"}
{"smiles": "c1cc(-c2ccncc2)ccn1", "outcome": "inactive"}
{"smiles": "CC(=O)c1ccccn1", "outcome": "inactive"}
{"smiles": "NNc1ccc(C(=O)O)cc1", "outcome": "inactive"}
{"smiles": "Cc1cccc(C(=O)O)c1", "outcome": "inactive"}
{"smiles": "CC(C)CC(C)(O)C#CC(C)(O)CC(C)C", "note": "(stereo not given)", "outcome": "inactive"}
{"smiles": "C#C[C@]1(O)CC[C@H]2[C@@H]3CCC4=Cc5oncc5C[C@]4(C)[C@H]3CC[C@@]21C", "outcome": "inactive"}
{"smiles": "c1ccncc1", "outcome": "inactive"}
{"smiles": "COC(=O)CCC(=O)OC", "outcome": "inactive"}
{"smiles": "Cc1[nH]c(=O)c(C#N)cc1-c1ccncc1", "outcome": "inactive"}
{"smiles": "O=Cc1ccccc1O", "outcome": "inactive"}
{"smiles": "CN1C(C(=O)Nc2ccccn2)=C(O)c2ccccc2S1(=O)=O", "outcome": "inactive"}
{"smiles": "CNCCCC12CCC(c3ccccc31)c1ccccc12", "outcome": "inactive"}
{"smiles": "C[C@]12CC[C@H]3[C@@H](CCC4=CC(=O)CC[C@@]43C)[C@@H]1CC[C@@H]2C(=O)CO", "outcome": "inactive"}
{"smiles": "O=C(c1ccc(OCCN2CCCCC2)cc1)c1c(-c2ccc(O)cc2)sc2cc(O)ccc12", "outcome": "inactive"}
{"smiles": "Cc1cccc([N+](=O)[O-])c1C", "outcome": "inactive"}
{"smiles": "Cc1c(C(N)=O)cc([N+](=O)[O-])cc1[N+](=O)[O-]", "outcome": "inactive"}
{"smiles": "CC(C)(C)NC(=O)[C@H]1CC[C@H]2[C@@H]3CC[C@H]4NC(=O)C=C[C@]4(C)[C@H]3CC[C@]12C", "outcome": "inactive"}
{"smiles": "COC(C)COC(C)COC(C)CO", "note": "(stereo not given)", "outcome": "inactive"}
{"smiles": "O=C(/C=C/c1ccccc1)OCc1ccccc1", "outcome": "inactive"}
{"smiles": "CC(=O)C1(C)CC2=C(CCCC2(C)C)CC1C", "note": "(stereo not given)", "outcome": "inactive"}
{"test": "qHTS assay to test for compound auto fluorescence at 590 nm (red) in HEK293 cells (AID 720679)", "conditions": "red autofluorescence 540/590 nm; series mostly up to 91.3 µM", "in_short": "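Autofluorescence equivalency to Rose Bengal sodium, 540/590nm, in HEK293 cells exposed overnight to 23 nL compound per well.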"}
{"smiles": "Cc1cccc(N(C)C(=S)Oc2ccc3ccccc3c2)c1", "Potency": "inactive"}
{"smiles": "COc1ccc(OC)c(C(O)CNC(=O)CN)c1", "note": "(stereo not given)", "Potency": "inactive"}
{"smiles": "O=C(c1ccccc1)c1ccc(O)cc1O", "Potency": "inactive"}
{"smiles": "OC(CCl)CCl", "Potency": "inactive"}
{"smiles": "CC1=CCC(C(C)(C)O)CC1", "note": "(stereo not given)", "Potency": "inactive"}
{"smiles": "CN(C)CCC=C1c2ccccc2CCc2ccccc21", "Potency": "inactive"}
{"smiles": "Nc1ccccc1N", "Potency": "inactive"}
{"smiles": "O=C(OCc1ccccc1)c1ccccc1O", "Potency": "inactive"}
{"smiles": "c1cc(-c2ccncc2)ccn1", "Potency": "inactive"}
{"smiles": "CC(=O)c1ccccn1", "Potency": "inactive"}
{"smiles": "CCCCNS(=O)(=O)c1ccccc1", "Potency": "inactive"}
{"smiles": "C=CC(C)(CCC=C(C)C)OC(C)=O", "note": "(stereo not given)", "Potency": "inactive"}
{"smiles": "Cn1cnc([N+](=O)[O-])c1Sc1ncnc2nc[nH]c12", "Potency": "inactive"}
{"smiles": "OCCO", "Potency": "inactive"}
{"smiles": "NNc1ccc(C(=O)O)cc1", "Potency": "inactive"}
{"smiles": "Cc1cccc(C(=O)O)c1", "Potency": "inactive"}
{"smiles": "C=C(C)C1CC=C(C)CC1", "note": "(stereo not given)", "Potency": "inactive"}
{"smiles": "CC(C)CC(C)(O)C#CC(C)(O)CC(C)C", "note": "(stereo not given)", "Potency": "inactive"}
{"smiles": "C#C[C@]1(O)CC[C@H]2[C@@H]3CCC4=Cc5oncc5C[C@]4(C)[C@H]3CC[C@@]21C", "Potency": "inactive"}
{"smiles": "CCOC(=O)C(C#N)=C(c1ccccc1)c1ccccc1", "Potency": "inactive"}
{"smiles": "Nc1ccc(S(=O)(=O)Nc2cnc3ccccc3n2)cc1", "Potency": "inactive"}
{"smiles": "CCCCOCCOCCOCCO", "Potency": "inactive"}
{"smiles": "c1ccncc1", "Potency": "inactive"}
{"smiles": "COC(=O)CCC(=O)OC", "Potency": "inactive"}
{"smiles": "Cc1[nH]c(=O)c(C#N)cc1-c1ccncc1", "Potency": "inactive"}
{"smiles": "O=Cc1ccccc1O", "Potency": "inactive"}
{"smiles": "C=C(C)C(=O)OCCOC(=O)C(=C)C", "Potency": "inactive"}
{"smiles": "CN1C(C(=O)Nc2ccccn2)=C(O)c2ccccc2S1(=O)=O", "Potency": "inactive"}
{"smiles": "CNCCCC12CCC(c3ccccc31)c1ccccc12", "Potency": "inactive"}
{"smiles": "C[C@]12CC[C@H]3[C@@H](CCC4=CC(=O)CC[C@@]43C)[C@@H]1CC[C@@H]2C(=O)CO", "Potency": "inactive"}
{"smiles": "O=C(c1ccc(OCCN2CCCCC2)cc1)c1c(-c2ccc(O)cc2)sc2cc(O)ccc12", "Potency": "inactive"}
{"smiles": "COc1cccc2c1C(=O)c1c(O)c3c(c(O)c1C2=O)C[C@@](O)(C(=O)CO)C[C@@H]3O[C@H]1C[C@H](N)[C@H](O)[C@H](C)O1", "Potency": "inactive"}
{"smiles": "Cc1cccc([N+](=O)[O-])c1C", "Potency": "inactive"}
{"smiles": "Cc1c(C(N)=O)cc([N+](=O)[O-])cc1[N+](=O)[O-]", "Potency": "inactive"}
{"smiles": "CC(C)(C)NC(=O)[C@H]1CC[C@H]2[C@@H]3CC[C@H]4NC(=O)C=C[C@]4(C)[C@H]3CC[C@]12C", "Potency": "inactive"}
{"smiles": "C#C[C@]1(O)CC[C@H]2[C@@H]3CCc4cc(OC)ccc4[C@H]3CC[C@@]21C", "Potency": "inactive"}
{"smiles": "COC(C)COC(C)COC(C)CO", "note": "(stereo not given)", "Potency": "inactive"}
{"smiles": "O=C(/C=C/c1ccccc1)OCc1ccccc1", "Potency": "inactive"}
{"smiles": "CC(=O)C1(C)CC2=C(CCCC2(C)C)CC1C", "note": "(stereo not given)", "Potency": "inactive"}
